# Data reported in publication PMC7862700, “An all-to-all approach to the identification of sequence-specific readers for epigenetic DNA modifications on cytosine”.
# Assays:
# Experiment in all cases: DAPPL (digital affinity profiling via proximity ligation, sequencing); 10 mM Tris-HCl pH 7.5, 50 mM NaCl, 1 mM DTT, 4% glycerol, room temperature, 30 min; GST-TFs on glutathione beads, 16-mer random dsDNA library, 0.1% formaldehyde crosslink after washing; high values mean tight binding
# FEV = target: T1, FEV (Homo sapiens, UniProt Q99581 1-238); settings: protein: recombinant; tags: N-terminal GST; dsDNA, one strand shown
# T1 sequence: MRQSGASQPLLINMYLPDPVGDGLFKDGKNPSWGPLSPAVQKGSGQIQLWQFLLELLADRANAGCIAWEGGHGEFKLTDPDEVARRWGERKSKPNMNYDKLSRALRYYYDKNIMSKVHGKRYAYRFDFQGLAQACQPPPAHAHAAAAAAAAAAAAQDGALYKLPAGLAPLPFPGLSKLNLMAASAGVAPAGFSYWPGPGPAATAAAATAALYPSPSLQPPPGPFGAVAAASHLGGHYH
# Outline: (§1)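 Human transcription factors fused to GST were expressed in yeast, captured on glutathione beads, given DNA barcodes and pooled with a GST-only negative control. Pools were incubated with 200 nmole of a 16-mer random double-stranded DNA library in Tris/NaCl/DTT/glycerol buffer at room temperature for 30 min. They were then washed, crosslinked with 0.1% formaldehyde, proximity-ligated (BsaI/T4 ligase, 1 h, 37 °C), PCR-amplified and sequenced on an Illumina NextSeq500. Binding signal is each 6-mer's read frequency for a factor divided by its frequency for the GST control.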
# ETV5 = ETV5 (Homo sapiens, UniProt P41161 1-510); settings: protein: recombinant; tags: N-terminal GST; dsDNA, one strand shown
# Outline: as §1
# HSF1 = HSF1 (Homo sapiens, UniProt Q00613 1-529); settings: protein: recombinant; tags: N-terminal GST; chain copies: 3; dsDNA, one strand shown
# Outline: as §1
# SPIC = target: T2, SPIC (Homo sapiens, UniProt Q8N5J4 1-248); settings: protein: recombinant; tags: N-terminal GST; dsDNA, one strand shown
# T2 sequence: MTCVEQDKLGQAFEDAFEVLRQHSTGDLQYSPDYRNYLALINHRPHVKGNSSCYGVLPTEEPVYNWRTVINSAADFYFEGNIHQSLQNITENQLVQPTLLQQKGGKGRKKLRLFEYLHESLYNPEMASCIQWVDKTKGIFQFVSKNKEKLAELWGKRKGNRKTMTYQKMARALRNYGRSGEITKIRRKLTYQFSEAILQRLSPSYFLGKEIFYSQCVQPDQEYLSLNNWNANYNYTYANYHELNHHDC
# Outline: as §1
# ELF4 = ELF4 (Homo sapiens, UniProt Q99607 1-663); settings: protein: recombinant; tags: N-terminal GST; dsDNA, one strand shown
# Outline: as §1
# ELK4 = target: T3, ELK4 (Homo sapiens, UniProt P28324-2 1-405); settings: protein: recombinant; tags: N-terminal GST; dsDNA, one strand shown
# T3 sequence: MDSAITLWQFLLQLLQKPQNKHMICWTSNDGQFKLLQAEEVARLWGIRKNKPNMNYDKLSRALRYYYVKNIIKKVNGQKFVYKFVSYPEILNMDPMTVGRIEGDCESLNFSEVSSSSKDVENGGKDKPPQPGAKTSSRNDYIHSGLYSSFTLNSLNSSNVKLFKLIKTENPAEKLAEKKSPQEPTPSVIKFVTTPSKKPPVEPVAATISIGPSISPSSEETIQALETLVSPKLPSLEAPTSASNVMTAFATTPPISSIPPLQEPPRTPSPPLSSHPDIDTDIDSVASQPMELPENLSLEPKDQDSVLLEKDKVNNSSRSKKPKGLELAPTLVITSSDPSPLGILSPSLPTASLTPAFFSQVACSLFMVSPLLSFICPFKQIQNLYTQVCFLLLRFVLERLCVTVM
# Outline: as §1
# ETV2 = target: T4, ETV2 (Homo sapiens, UniProt O00321 1-342); settings: protein: recombinant; tags: N-terminal GST; dsDNA, one strand shown
# T4 sequence: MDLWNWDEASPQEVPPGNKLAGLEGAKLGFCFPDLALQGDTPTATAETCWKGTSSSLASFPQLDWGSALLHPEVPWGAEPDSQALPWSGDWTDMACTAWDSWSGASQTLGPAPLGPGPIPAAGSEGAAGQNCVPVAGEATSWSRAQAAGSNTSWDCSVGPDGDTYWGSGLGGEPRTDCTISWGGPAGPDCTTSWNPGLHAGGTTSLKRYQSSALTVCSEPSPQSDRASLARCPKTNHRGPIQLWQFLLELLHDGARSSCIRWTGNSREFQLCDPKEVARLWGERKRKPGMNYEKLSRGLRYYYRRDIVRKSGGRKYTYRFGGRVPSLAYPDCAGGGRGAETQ
# Outline: as §1
# ELF3 = target: T5, ELF3 (Homo sapiens, UniProt P78545 1-371); settings: protein: recombinant; tags: N-terminal GST; dsDNA, one strand shown
# T5 sequence: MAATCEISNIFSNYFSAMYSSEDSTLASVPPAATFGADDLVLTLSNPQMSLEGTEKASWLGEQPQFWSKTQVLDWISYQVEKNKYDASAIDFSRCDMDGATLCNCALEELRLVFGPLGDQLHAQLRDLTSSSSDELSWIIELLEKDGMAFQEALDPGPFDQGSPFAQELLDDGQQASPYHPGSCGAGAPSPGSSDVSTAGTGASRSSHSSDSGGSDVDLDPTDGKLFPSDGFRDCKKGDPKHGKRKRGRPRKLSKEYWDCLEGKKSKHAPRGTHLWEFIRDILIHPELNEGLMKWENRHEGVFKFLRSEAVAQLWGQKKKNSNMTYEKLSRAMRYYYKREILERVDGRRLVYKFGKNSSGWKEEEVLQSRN
# Outline: as §1
# CRX = CRX (Homo sapiens, UniProt O43186 1-299); settings: protein: recombinant; tags: N-terminal GST; dsDNA, one strand shown
# Outline: as §1
# ETV1 = ETV1 (Homo sapiens, UniProt P50549 1-477); settings: protein: recombinant; tags: N-terminal GST; dsDNA, one strand shown
# Outline: as §1
# ERF = target: T6, ERF (Homo sapiens, UniProt P50548 1-548); settings: protein: recombinant; tags: N-terminal GST; dsDNA, one strand shown
# T6 sequence: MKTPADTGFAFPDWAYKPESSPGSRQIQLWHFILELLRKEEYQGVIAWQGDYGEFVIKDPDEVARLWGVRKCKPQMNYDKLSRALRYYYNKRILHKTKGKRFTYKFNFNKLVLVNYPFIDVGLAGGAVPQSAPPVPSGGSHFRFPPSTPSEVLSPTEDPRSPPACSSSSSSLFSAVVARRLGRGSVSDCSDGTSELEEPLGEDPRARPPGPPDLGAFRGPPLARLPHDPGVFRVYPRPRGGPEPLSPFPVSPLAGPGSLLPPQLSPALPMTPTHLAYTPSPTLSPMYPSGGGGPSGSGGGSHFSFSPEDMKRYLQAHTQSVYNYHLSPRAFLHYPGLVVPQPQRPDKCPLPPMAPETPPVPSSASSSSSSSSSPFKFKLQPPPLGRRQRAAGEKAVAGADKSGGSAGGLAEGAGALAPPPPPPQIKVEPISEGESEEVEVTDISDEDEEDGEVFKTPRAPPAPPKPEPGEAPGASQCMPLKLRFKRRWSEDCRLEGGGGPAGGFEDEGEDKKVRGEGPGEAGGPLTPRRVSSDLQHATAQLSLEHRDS
# Outline: as §1
# ETV3L = target: T7, ETV3L (Homo sapiens, UniProt Q6ZN32 1-361); settings: protein: recombinant; tags: N-terminal GST; dsDNA, one strand shown
# T7 sequence: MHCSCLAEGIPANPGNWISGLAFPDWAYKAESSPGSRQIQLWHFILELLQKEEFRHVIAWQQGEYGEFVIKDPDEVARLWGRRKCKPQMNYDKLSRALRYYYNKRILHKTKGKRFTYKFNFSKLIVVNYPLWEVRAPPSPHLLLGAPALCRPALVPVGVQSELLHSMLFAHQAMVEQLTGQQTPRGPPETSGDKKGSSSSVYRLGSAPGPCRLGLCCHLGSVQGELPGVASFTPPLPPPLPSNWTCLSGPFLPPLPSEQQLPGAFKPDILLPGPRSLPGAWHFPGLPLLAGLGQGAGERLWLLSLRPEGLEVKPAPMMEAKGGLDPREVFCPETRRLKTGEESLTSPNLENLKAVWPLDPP
# Outline: as §1
# ETS2 = target: T8, ETS2 (Homo sapiens, UniProt P15036 1-469); settings: protein: recombinant; tags: N-terminal GST; dsDNA, one strand shown
# T8 sequence: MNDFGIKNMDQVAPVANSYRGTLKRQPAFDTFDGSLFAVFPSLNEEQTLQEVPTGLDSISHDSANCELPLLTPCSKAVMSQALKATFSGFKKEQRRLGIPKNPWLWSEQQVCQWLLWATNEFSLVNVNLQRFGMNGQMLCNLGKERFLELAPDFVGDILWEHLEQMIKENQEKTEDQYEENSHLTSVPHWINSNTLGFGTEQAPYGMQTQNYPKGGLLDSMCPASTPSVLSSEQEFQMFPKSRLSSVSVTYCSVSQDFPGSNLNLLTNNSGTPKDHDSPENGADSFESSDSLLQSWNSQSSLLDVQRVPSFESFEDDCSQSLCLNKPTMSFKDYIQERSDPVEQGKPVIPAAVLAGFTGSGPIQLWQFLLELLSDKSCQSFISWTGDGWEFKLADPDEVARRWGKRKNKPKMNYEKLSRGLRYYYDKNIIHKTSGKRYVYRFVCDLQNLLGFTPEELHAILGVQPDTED
# Outline: as §1
# SPDEF = target: T9, SPDEF (Homo sapiens, UniProt O95238 1-335); settings: protein: recombinant; tags: N-terminal GST; dsDNA, one strand shown
# T9 sequence: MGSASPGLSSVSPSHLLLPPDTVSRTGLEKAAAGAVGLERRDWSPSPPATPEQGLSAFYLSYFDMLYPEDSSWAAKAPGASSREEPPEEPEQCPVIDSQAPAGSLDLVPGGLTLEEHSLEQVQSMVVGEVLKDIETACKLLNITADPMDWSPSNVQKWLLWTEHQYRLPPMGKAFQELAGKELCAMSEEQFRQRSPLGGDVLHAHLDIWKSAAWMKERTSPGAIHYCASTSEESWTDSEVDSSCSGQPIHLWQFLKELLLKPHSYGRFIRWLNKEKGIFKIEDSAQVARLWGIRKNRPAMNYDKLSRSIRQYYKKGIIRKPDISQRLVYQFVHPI
# Outline: as §1
# ETV7 = target: T10, ETV7 (Homo sapiens, UniProt Q9Y603 1-341); settings: protein: recombinant; tags: N-terminal GST; dsDNA, one strand shown
# T10 sequence: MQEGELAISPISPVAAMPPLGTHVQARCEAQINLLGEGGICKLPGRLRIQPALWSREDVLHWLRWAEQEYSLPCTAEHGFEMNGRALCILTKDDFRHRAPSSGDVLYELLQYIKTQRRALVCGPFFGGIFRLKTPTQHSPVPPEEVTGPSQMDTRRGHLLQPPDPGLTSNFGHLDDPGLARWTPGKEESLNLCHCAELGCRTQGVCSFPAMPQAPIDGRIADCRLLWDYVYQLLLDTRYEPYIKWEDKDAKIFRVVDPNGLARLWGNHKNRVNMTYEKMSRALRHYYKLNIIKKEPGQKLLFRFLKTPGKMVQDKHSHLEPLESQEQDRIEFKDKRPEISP
# Outline: as §1
# ELF5 = target: T11, ELF5 (Homo sapiens, UniProt Q9UKW6-2 1-255); settings: protein: recombinant; tags: N-terminal GST; dsDNA, one strand shown
# T11 sequence: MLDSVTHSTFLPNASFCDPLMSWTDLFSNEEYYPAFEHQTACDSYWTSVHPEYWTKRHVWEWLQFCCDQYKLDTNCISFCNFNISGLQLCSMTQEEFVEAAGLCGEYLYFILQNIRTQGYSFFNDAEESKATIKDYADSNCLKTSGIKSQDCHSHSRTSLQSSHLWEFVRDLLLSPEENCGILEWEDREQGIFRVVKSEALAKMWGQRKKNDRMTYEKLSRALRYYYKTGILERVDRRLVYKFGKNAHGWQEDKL
# Outline: as §1
# ETV3 = target: T12, ETV3 (Homo sapiens, UniProt P41162-2 1-143); settings: protein: recombinant; tags: N-terminal GST; dsDNA, one strand shown
# T12 sequence: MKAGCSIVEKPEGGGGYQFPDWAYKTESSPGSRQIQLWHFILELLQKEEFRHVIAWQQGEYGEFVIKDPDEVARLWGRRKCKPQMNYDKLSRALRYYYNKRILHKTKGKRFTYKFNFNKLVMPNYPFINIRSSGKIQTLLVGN
# Outline: as §1
# ETV6 = ETV6 (Homo sapiens, UniProt P41212 1-452); settings: protein: recombinant; tags: N-terminal GST; dsDNA, one strand shown
# Outline: as §1
# Chain of HSF1 (Q00613 whole entry): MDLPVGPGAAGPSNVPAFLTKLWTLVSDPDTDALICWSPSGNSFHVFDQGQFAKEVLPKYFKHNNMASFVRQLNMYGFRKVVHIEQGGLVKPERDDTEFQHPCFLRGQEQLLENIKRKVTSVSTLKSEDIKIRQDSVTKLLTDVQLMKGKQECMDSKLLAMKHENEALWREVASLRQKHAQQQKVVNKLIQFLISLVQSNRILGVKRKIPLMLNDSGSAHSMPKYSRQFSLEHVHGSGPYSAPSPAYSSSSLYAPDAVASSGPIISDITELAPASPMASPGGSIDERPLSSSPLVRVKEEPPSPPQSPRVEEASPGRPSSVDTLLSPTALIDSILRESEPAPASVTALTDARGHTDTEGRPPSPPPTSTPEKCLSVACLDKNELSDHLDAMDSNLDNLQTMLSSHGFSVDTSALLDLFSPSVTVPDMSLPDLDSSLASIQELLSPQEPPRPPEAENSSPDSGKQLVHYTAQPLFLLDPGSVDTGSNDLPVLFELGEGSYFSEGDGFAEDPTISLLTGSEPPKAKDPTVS
# Chain of ETV6 (P41212 whole entry): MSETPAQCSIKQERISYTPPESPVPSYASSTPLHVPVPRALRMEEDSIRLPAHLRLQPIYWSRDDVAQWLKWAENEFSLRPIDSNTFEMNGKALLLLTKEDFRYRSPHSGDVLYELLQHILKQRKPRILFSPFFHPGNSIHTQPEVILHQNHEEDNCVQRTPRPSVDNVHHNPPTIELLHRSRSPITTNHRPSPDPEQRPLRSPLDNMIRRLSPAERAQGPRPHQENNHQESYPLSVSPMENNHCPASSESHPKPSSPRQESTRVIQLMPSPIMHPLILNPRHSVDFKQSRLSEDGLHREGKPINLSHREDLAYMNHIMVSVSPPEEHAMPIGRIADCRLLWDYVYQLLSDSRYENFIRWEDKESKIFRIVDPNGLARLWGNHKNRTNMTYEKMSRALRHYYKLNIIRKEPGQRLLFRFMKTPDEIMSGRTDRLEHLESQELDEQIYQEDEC
# Chain of ETV1 (P50549 whole entry): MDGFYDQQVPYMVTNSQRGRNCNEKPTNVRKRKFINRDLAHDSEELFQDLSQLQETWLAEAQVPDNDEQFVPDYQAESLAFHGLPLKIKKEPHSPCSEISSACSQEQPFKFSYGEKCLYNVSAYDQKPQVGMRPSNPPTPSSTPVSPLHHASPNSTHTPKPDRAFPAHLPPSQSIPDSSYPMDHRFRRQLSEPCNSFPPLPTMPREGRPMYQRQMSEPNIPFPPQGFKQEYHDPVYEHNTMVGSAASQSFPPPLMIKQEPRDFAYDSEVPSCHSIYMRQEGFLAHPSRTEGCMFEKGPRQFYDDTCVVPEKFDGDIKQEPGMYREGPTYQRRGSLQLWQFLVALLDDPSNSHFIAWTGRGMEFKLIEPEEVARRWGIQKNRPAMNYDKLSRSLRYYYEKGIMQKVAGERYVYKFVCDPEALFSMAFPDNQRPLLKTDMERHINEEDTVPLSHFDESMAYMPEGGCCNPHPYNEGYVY
# Chain of ETV5 (P41161 whole entry): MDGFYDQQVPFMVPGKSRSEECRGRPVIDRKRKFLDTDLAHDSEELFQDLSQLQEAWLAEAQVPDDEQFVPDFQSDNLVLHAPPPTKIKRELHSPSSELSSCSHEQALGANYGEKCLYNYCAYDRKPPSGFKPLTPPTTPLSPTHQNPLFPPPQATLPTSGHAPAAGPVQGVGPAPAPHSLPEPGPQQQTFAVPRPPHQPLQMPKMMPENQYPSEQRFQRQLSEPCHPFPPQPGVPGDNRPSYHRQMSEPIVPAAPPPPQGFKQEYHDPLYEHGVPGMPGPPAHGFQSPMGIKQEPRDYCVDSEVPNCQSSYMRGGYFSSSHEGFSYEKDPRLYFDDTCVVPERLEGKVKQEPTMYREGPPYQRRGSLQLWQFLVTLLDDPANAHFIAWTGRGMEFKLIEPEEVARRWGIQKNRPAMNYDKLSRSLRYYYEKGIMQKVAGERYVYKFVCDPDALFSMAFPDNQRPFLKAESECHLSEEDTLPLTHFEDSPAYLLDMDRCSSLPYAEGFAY
# Chain of CRX (O43186 whole entry): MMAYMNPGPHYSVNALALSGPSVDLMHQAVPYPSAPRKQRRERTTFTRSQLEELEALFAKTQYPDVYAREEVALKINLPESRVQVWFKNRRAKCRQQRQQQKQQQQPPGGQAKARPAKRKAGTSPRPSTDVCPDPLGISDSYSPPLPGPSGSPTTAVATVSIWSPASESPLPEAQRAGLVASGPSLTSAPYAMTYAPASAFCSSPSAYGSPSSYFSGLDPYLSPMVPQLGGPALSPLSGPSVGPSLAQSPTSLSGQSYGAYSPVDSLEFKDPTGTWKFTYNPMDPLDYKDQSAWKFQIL
# Chain of ELF4 (Q99607 whole entry): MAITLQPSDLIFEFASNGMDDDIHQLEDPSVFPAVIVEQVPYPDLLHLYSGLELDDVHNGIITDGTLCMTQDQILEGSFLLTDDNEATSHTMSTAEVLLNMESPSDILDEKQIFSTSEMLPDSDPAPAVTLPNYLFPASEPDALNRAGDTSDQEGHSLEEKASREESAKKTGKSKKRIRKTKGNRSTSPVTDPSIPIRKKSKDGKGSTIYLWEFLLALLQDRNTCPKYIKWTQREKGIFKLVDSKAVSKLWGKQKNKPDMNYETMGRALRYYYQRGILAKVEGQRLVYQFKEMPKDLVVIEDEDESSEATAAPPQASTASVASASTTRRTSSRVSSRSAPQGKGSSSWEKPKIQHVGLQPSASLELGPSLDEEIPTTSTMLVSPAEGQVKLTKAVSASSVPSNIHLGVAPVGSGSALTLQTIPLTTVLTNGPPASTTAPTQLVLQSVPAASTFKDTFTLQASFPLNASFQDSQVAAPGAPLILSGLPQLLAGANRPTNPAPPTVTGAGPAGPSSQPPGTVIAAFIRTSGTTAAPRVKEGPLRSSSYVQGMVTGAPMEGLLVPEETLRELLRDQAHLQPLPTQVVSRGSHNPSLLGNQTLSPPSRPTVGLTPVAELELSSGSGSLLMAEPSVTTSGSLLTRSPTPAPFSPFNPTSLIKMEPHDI
sequence,measurement,setting,value
TCTCTA,binding signal,FEV,"1.32 fold enrichment (6-mer frequency, TF over GST control)"
same,binding signal,ETV5,"1.21 fold enrichment (6-mer frequency, TF over GST control)"
same,binding signal,HSF1,"1.74 fold enrichment (6-mer frequency, TF over GST control)"
same,binding signal,SPIC,"1.38 fold enrichment (6-mer frequency, TF over GST control)"
same,binding signal,ELF4,"1.25 fold enrichment (6-mer frequency, TF over GST control)"
same,binding signal,ELK4,"1.22 fold enrichment (6-mer frequency, TF over GST control)"
same,binding signal,ETV2,"1.24 fold enrichment (6-mer frequency, TF over GST control)"
same,binding signal,ELF3,"1.28 fold enrichment (6-mer frequency, TF over GST control)"
same,binding signal,CRX,"1.56 fold enrichment (6-mer frequency, TF over GST control)"
same,binding signal,ETV1,"1.2 fold enrichment (6-mer frequency, TF over GST control)"
same,binding signal,ERF,"1.24 fold enrichment (6-mer frequency, TF over GST control)"
same,binding signal,ETV3L,"1.29 fold enrichment (6-mer frequency, TF over GST control)"
same,binding signal,ETS2,"1.22 fold enrichment (6-mer frequency, TF over GST control)"
same,binding signal,SPDEF,"1.24 fold enrichment (6-mer frequency, TF over GST control)"
same,binding signal,ETV7,"1.34 fold enrichment (6-mer frequency, TF over GST control)"
same,binding signal,ELF5,"1.21 fold enrichment (6-mer frequency, TF over GST control)"
same,binding signal,ETV3,"1.3 fold enrichment (6-mer frequency, TF over GST control)"
same,binding signal,ETV6,"1.21 fold enrichment (6-mer frequency, TF over GST control)"
